STK33 inh: human STK33 kinase inhibition; Q9BYT3; ADP-Glo luminescence, MBP substrate; inhibition, % at 12.5 µM; 27,000 tested, 0.44% active; in the data active = inhibition above about 20%
ID4 SMM: ID4 (human) binding; small molecule microarray, Flag-ID4 binding, fluorescence F/B; 31,000 tested, 1.2% active; calls only; call rule not given here;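 also: a binder raises fluorescence above local background on the spot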
Target sequence (P47928 whole entry, looked up): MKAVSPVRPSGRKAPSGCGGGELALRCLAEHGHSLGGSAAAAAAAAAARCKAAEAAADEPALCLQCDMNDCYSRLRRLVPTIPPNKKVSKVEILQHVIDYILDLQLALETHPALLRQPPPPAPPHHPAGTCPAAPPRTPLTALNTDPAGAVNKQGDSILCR
Active calls of the source: *; i = inactive; / = no result given; + = active, no number. A selection: hits, their analogues and other compounds. The true share with any hit is near 1.1%.

SMILES | STK33 inh | ID4 SMM
O=S(=O)(Cc1ccc(Cl)cc1)NCc1ccccn1 | 1 | i
Cn1c(SCC(=O)N2CCN(Cc3ccccc3)CC2)nnc1-c1ccncc1 | -1 | +
Cc1occc1C(=O)Nc1sc2c(c1C(=O)NCc1cccnc1)CCCC2 | 4 | +
C[C@H](CCC(=O)O)[C@H]1CC[C@H]2[C@@H]3C(=O)C[C@@H]4CC(=O)CC[C@]4(C)[C@H]3CC(=O)[C@]12C | -1 | +
C=CCNC1=C2C[C@@H](C)C[C@H](OC)[C@H](O)[C@@H](C)/C=C(\C)[C@H](OC(N)=O)[C@@H](OC)C=C/C=C(/C)C(=O)NC(=CC1=O)C2=O | 0 | /
COc1ccc(Cl)cc1N(CC(=O)Nc1cc(Cl)ccc1Cl)S(C)(=O)=O | -1 | i
C[C@@H]1CCCCO[C@H](CN(C)S(=O)(=O)c2ccc(F)cc2)[C@H](C)CN([C@@H](C)CO)C(=O)c2cc(NC(=O)Nc3ccccc3)ccc2O1 | / | i
O=Cc1c2[nH]c3ccccc3c2cc2[nH]c3ccccc3c12 | -2 | i
COC(=O)CSc1nnc2c3c4c(sc3nc(-c3ccccc3Cl)n12)CCCC4 | -1 | i
CC(=O)c1ccc(-n2c(CCC(=O)O)ccc2-c2ccc(F)cc2)cc1 | 4 | i
Cc1ccc(C(=O)CSc2ncnc3sc4c(c23)CCC4)cc1C | -2 | i
Cc1cc(C)nc(NS(=O)(=O)c2ccc(NC(=O)c3ccc(C(=O)c4ccccc4)cc3)cc2)n1 | -2 | +
COc1cc(/C=C/C(=O)CC(=O)/C=C/c2ccc(O)c(OC)c2)ccc1O | 117* | i
CCCCCCCC/C=C/CCCCCCCC(=O)NC(CO)Cc1ccc(O)cc1 (stereo unspecified) | / | i
CCn1nccc1C(=O)Nc1nc2ccccc2n1CCN1CCCCC1 | 6 | i
Cc1cc(C)c2c(=O)[nH]c(SCC(=O)N3CCOCC3)nc2n1 | -2 | +
O=C(Cc1ccc(O)cc1)OC1[C@@H](O)[C@@H](O)C(OC(=O)Cc2ccc(O)cc2)[C@H](O)[C@@H]1O (stereo partly specified) | 2 | /
CNC[C@H]1OCCCC[C@H](C)Oc2ccc(NS(=O)(=O)c3cccs3)cc2C(=O)N([C@@H](C)CO)C[C@@H]1C | / | +
c1ccc2c(c1)[nH]c1nc(SCCN3CCCCC3)nnc12 | 2 | i
Cc1nn2c(CN(C(=O)CN3CCOCC3)c3ccccc3)nnc2c2ccccc12 | 0 | +
CNC[C@@H]1Oc2ccc(NS(=O)(=O)c3cccs3)cc2CC(=O)N([C@H](C)CO)C[C@@H]1C | -2 | i
COc1cc(-c2nc3sc4c(c3c(=O)[nH]2)CCCC4)cc(Br)c1OCC(=O)O | 5 | +
O=c1[nH]c2ccccc2c2ccccc12 | 31* | i
NS(=O)(=O)c1ccc(NC(=O)CN2CCN(Cc3ccccc3)CC2)cc1 | -5 | +
CC(Oc1ccc(C(C)(C)C)cc1)C(=O)Nc1ncn[nH]1 (stereo unspecified) | 2 | i
SMILES | STK33 inh | ID4 SMM
CCCN(C)C[C@H]1OCc2cn(nn2)CCCC(=O)N([C@H](C)CO)C[C@H]1C | / | +
Cc1ccccc1NC(=O)COc1ccc(-c2nc3sc4c(c3c(=O)[nH]2)CCCC4)cc1 | 1 | i
Cc1cc(C)c2c(=O)[nH]c(SCC(=O)c3ccccc3)nc2n1 | -1 | i
COc1cccc(NC(=O)CC2C(=O)NC3CCCCC3N2C(=O)c2ccccc2)c1 (stereo unspecified) | -2 | +
COc1cc(OC)c(NC(=O)Cc2ccccc2[N+](=O)[O-])cc1Cl | -1 | i
Cc1ccc(-c2nn(C)c(=O)c3ccccc23)cc1S(=O)(=O)N1CCN(CCO)CC1 | -2 | +
COc1cccc(N(CC(=O)Nc2cccc(Cl)c2C)S(C)(=O)=O)c1 | 3 | i
O=C(CCc1ccc(O)cc1)c1c(O)cc(O)cc1O | 35* | /
Brc1c(Br)c(Br)c2n[nH]nc2c1Br | 20* | i
CNC[C@H]1Oc2ccc(NS(C)(=O)=O)cc2C(=O)N([C@@H](C)CO)C[C@@H]1C | 0 | /
COc1ccc(NC(=O)COc2c(Cl)c(C)c(Cl)c(C)c2Cl)cc1[N+](=O)[O-] | 2 | i
O=C(NCc1cccnc1)c1cc(-c2ccccc2)on1 | 7 | i
COc1ccccc1CNc1cc(-c2nn3c(C)nnc3s2)ccc1C | 3 | i
COC1=C/C(=C/c2c(N)n3c(SC(C)C)nsc3nc2=O)C=CC1=O | / | i
Cc1ccc(-n2c(SCC(=O)Nc3cccc(F)c3)nc3ccccc3c2=O)cc1 | 4 | i
O=C1Nc2ccc(Br)cc2/C1=C/c1cc2c([nH]1)CCCC2 | 72* | /
CNC[C@@H]1Oc2ccc(NS(C)(=O)=O)cc2C(=O)N([C@@H](C)CO)C[C@H]1C | / | +
COc1cc(Cc2nccc3cc(OC)c(OC)cc23)c(NC(=O)c2cccs2)cc1OC | 0 | i
O=C(O)CCc1nn2c3ccccc3n(CCN3CCCCC3)c2nc1=O | -1 | +
O=S(=O)(N[C@@H]1CCCN(Cc2ccc(OCCO)cc2)C1)c1ccc(Cl)cc1 | -3 | +
COc1ccc(OC)c(N(CC(=O)Nc2c(F)cccc2F)S(C)(=O)=O)c1 | -3 | i
O=C(O)CCCCCCC(=O)Nc1ccc(C2CC(CSc3nc(-c4ccccc4)c(-c4ccccc4)o3)OC(c3ccccc3)O2)cc1 (stereo unspecified) | / | +
C[C@H]1CN([C@@H](C)CO)C(=O)Cc2cc(NC(=O)NC3CCCCC3)ccc2O[C@@H]1CN(C)S(=O)(=O)c1cccs1 | / | i
COc1cccc(NC(=O)CNC(=O)c2ccco2)c1 | -4 | i
Cc1nn2c(CN(c3ccccc3)S(=O)(=O)c3ccccc3)nnc2c2ccccc12 | -3 | i
SMILES | STK33 inh | ID4 SMM
CCC(=O)N1C(CC(=O)Nc2ccc(F)cc2)C(=O)NC2CCCCC21 (stereo unspecified) | -1 | /
C[C@H](CO)N1C[C@H](C)[C@H](CN(C)CC2CC2)OCc2cn(nn2)CCCC1=O | 2 | i
CCn1c(SCC(=O)Nc2ccc(F)cc2)nnc1-c1cccc(Cl)c1 | 0 | i
O=P(CCNCc1cccnc1)(c1ccccc1)c1ccccc1 | / | +
COc1ccc(OC)c(N(CC(=O)Nc2ccc(I)cc2C)S(C)(=O)=O)c1 | -1 | i
C[C@H]1CCCCO[C@@H](CN(C)Cc2ccc(C(=O)O)cc2)[C@@H](C)CN([C@@H](C)CO)C(=O)c2cc(NS(=O)(=O)c3ccccc3)ccc2O1 | / | +
CN(C)S(=O)(=O)c1ccc2c(c1)/C(=C/c1cc3c([nH]1)CCCC3)C(=O)N2 | 22 | i
O=C(NCc1ccccc1)C1=C[C@@H](c2cccs2)C[C@@H](OCCCCO)O1 | 3 | i
CS(=O)(=O)N(CC(=O)Nc1ccc(Br)cc1)c1ccc2c(c1)OCCO2 | -2 | i
Cn1c(SCC(=O)Nc2ccc(F)cc2)nnc1-c1ccc([N+](=O)[O-])cc1 | 27* | i
Cc1nc(C)c(C(=O)C2C(=O)C(=O)N(CCCN3CCOCC3)C2c2ccccc2)s1 (stereo unspecified) | -4 | i
COc1ccc(NC(=O)CN2CCN(S(=O)(=O)c3ccccc3)CC2)cc1 | 2 | i
Cc1ccc(S(=O)(=O)N(C)CC(=O)Nc2ccc(Br)cc2F)cc1 | -2 | i
Cn1c2ccccc2c2nnc(SCCN3CCCCC3)nc21 | 1 | +
CNC[C@H]1OCCCC[C@@H](C)Oc2ccc(NS(=O)(=O)c3cccs3)cc2C(=O)N([C@H](C)CO)C[C@H]1C | / | i
COc1ccc(CC(=O)n2nc(-c3ccc(Cl)cc3)nc2NCc2ccco2)cc1OC | / | i
CS(=O)(=O)N(CC(=O)Nc1ccc(Cl)c(C(F)(F)F)c1)c1cccc(Br)c1 | 3 | i
Cn1c(=O)c2c(nc(NCCN)n2C)n(C)c1=O | 2 | i
CNC[C@@H]1OCCCC[C@H](C)Oc2ccc(NS(=O)(=O)c3cccs3)cc2C(=O)N([C@@H](C)CO)C[C@H]1C | / | i
